PK Bst = modulators of Bacillus stearothermophilus pyruvate kinase | 51,000 compounds, 1.2% hits | purified pyruvate kinase, luminescence ATP production; ribose 5-phosphate activator present at AC10 | Potency, µM; in the data active = potency below about 11 µM; inconclusive = mostly about 12 µM to 25 µM;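 the screen sought inhibitors and activators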
GBA mod = alters purified human glucocerebrosidase activity | Potency, µM | P04062 | purified enzyme, resorufin glucoside fluorescence (screen aimed at inhibitors), 20 min | 48,000 compounds, 1.1% hits; in the data active = potency below about 15 µM; inconclusive = mostly about 16 µM to 33 µM;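 also: the screen sought inhibitors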
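Compounds titrated against 0.2 nM normal enzyme, 30 uM resorufin beta-D-glucopyranoside substrate, citrate/phosphate buffer with taurocholate and tween-20, pH 5.9. Reaction ran 20 min at room temperature; fluorescence (Ex 548/Em 600) gave AC50.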
TSHR ag = TSH receptor (human) agonism | P16473 | HEK293-CNG-TSHR cells (CNG channel as cAMP sensor), membrane potential dye, cAMP | Potency, µM (series often up to 57.1 µM), hits mostly activators | 73,000 compounds, 0.48% hits | AID 926; active = well fitted activation curve with a large enough effect in the main read-out, with a control signal flat, not every such curve was filed as active; inconclusive = small, poorly fitted or top-dose-only effect, or a change in a side signal; inactive = no such curve, though single readings can be large or run the other way; reference of the percent scale not stated here;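 also: the control signal comes from parental cells without the receptor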
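cAMP rise detected as CNG-channel membrane depolarization by fluorescent dye (emission 590 nm), 30 min after compound, following 60 min dye loading containing 100 uM RO 20-1724 at room temperature. Cells: TSHR/CNG HEK 293, with parental CNG HEK 293 as control.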
Caspase-1 inhib = allosteric or competitive inhibitors of human caspase-1. P29466. Caspase-1 enzyme, Ac-WEHD-AFC fluorogenic rate. Potency, µM (top dose mostly 57.5 µM), actives largely listed as inhibitors. 75,000 compounds, 0.03% hits
Caspase-7 inhib = allosteric or competitive inhibitors of human caspase-7; P55210; recombinant caspase-7, Ac-DEVD-AFC fluorescence rate; Potency, µM (highest dose often 57.5 µM), usual class: inhibitors; 75,000 compounds, 0.02% hits; active = well fitted inhibition curve with a large enough effect in the main read-out, with a control signal flat, not every such curve was filed as active; inconclusive = small, poorly fitted or top-dose-only effect, or a change in a side signal
HEK293 cAMP cs = counter-screen for TSHR agonists: cAMP increase in parental HEK293 | Potency, µM (series often up to 57.1 µM), actives largely listed as activators | 73,000 compounds, 2.5% hits | parental HEK293 CNG cAMP sensor, membrane potential fluorescence | AID 938; also: nearly all actives have a fitted effect of over 55% in size
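Counterscreen for endogenous-receptor signalling: CNG-channel HEK 293 cells report cAMP rise by membrane depolarization. After 60 min dye equilibration with 100 uM RO 20-1724, compounds incubated 30 min before bottom-read fluorescence at 590 nm.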
Each line names hits and unclear results; the compound was inactive in the other large screens. This is a sample that favours compounds with a hit; in the whole collection about 4% have one here. Unless noted, calls follow the shape of the dose curve; as a rule, active = well fitted curve in the direction sought with a large enough effect; inconclusive = small, poorly fitted or top-dose-only effect, or another doubt; inactive = no such curve, though single readings can be large; an effect the other way counts as inactive or inconclusive.

Fc1ccc(Nc2ncnc3ccc(-c4ccoc4)cc23)cc1	TSHR ag inconclusive, HEK293 cAMP cs 13µM (no result: PK Bst, GBA mod)
C[Si](C)(c1ccc(C(=O)O)cc1)c1ccc(C(=O)O)cc1	none (no result: PK Bst, GBA mod)
COc1cc(OC)cc(OCC(O)Cn2ccnc2)c1 (stereo unspecified)	none
Cc1ccc(C(c2nnnn2CCc2ccccc2)N2CCSCC2)cc1 (stereo unspecified)	TSHR ag inconclusive, HEK293 cAMP cs 20µM (no result: GBA mod)
COc1cccc(NC(=O)/C=C\c2ccc(Cl)cc2)c1	TSHR ag inconclusive, HEK293 cAMP cs 32µM (no result: PK Bst, GBA mod)
COc1ccc(-c2cc3nc4n(c(=O)c3s2)CCC4)cc1	PK Bst 3.8
Cc1ccc(NC(=O)c2ccccc2O)cc1	PK Bst 6.3
CCC(C)N(C(=O)Cn1nnc2ccccc21)C(C(=O)NCc1ccco1)c1cccc(OC)c1 (stereo unspecified)	TSHR ag inconclusive, HEK293 cAMP cs 16µM
CCOc1ccccc1-n1c(SCC(=O)Nc2nccs2)nnc1-c1ccoc1C	TSHR ag inconclusive, HEK293 cAMP cs 13µM
O=C(CN1CCN(S(=O)(=O)c2ccc(Br)cc2)CC1)Nc1ccccc1F	TSHR ag inconclusive, HEK293 cAMP cs 32µM (no result: PK Bst, GBA mod)
COc1ccccc1-c1ccc2ncnc(Nc3ccccc3)c2c1	TSHR ag inconclusive, HEK293 cAMP cs 16µM (no result: PK Bst, GBA mod)
O=C(Nc1cccnc1)c1ccc(Oc2ccccc2)cc1	GBA mod 15
COc1ccc(C(=O)NCCCn2ccnc2)cc1	TSHR ag inconclusive, HEK293 cAMP cs 1.3µM
O=C(NCc1ccco1)C(c1ccco1)N(CCc1ccccc1)C(=O)Cn1nnc2ccccc21 (stereo unspecified)	TSHR ag inconclusive, HEK293 cAMP cs 16µM
CN(c1ccccc1)C(c1ccc(F)cc1)c1nnnn1C1CCCC1 (stereo unspecified)	TSHR ag inconclusive, HEK293 cAMP cs 13µM
N[C@@H](C(=O)O)[C@H](O)C(=O)O	none (no result: PK Bst, GBA mod, Caspase-1 inhib, Caspase-7 inhib)
Clc1ccc(-c2nn3cnnc3s2)c(Cl)c1	PK Bst 10
COc1ccccc1-c1cc(C(=O)NCc2ccccc2)no1	none (no result: GBA mod)
COc1cc(-c2nnc3sc(-c4cccs4)nn23)cc(OC)c1OC	PK Bst 2.8
CCSc1sccc1C1C(C#N)=C(N)N(c2cccnc2)C2=C1C(=O)CCC2 (stereo unspecified)	none
Cc1ccc(C)c(N2CCN(C(=O)CCCn3c(=S)[nH]c4cc5c(cc4c3=O)OCO5)CC2)c1	GBA mod 15, TSHR ag inconclusive, HEK293 cAMP cs inconclusive
CCC(C(=O)O)C1CCC(C)C(C(C)C(O)C(C)C(=O)C(CC)C2OC3(C=CC(O)[C@@]4(CC[C@](C)(C5CC[C@@](O)(CC)C(C)O5)O4)O3)C(C)CC2C)O1 (stereo partly specified)	none (no result: PK Bst, GBA mod, TSHR ag, HEK293 cAMP cs)
c1ccc(Nc2nc(-c3cccnc3)cs2)nc1	PK Bst inconclusive
O=C(O)CCCC[C@@H]1SC[C@H]2NC(=O)N[C@H]12	none (no result: PK Bst, GBA mod, Caspase-1 inhib, Caspase-7 inhib)
COc1cccc(-c2ccc3ncnc(Nc4ccccc4)c3c2)c1	TSHR ag inconclusive, HEK293 cAMP cs 20µM (no result: PK Bst, GBA mod)
CCc1nnc(NC(=O)CSc2nnc(-c3ccoc3C)n2-c2ccccc2)s1	GBA mod inconclusive
CC1(C)CNC(=O)c2sc(N3CCCCC3)nc2C1	TSHR ag inconclusive, HEK293 cAMP cs 20µM
O=C(Nc1cccnc1)Nc1ccccc1Cl	GBA mod 15 (no result: PK Bst)
COc1ccc(OCCCC(=O)N2CCCc3ccccc32)cc1	TSHR ag inconclusive, HEK293 cAMP cs 16µM
CCC(c1nnnn1Cc1ccc2c(c1)OCO2)N1CCN(c2ccc(F)cc2)CC1 (stereo unspecified)	TSHR ag inconclusive, HEK293 cAMP cs 16µM
O=C(Nc1ccccc1)N1CCCC(c2nc(-c3cccs3)no2)C1 (stereo unspecified)	GBA mod 0.71
COc1cccc(Nc2ncc3nc(C)c(=O)n(Cc4cccs4)c3n2)c1	TSHR ag inconclusive, Caspase-7 inhib inconclusive, HEK293 cAMP cs 3.2µM (no result: PK Bst, GBA mod, Caspase-1 inhib)
O=C(CN1C(=O)c2cccc3cccc1c23)NCc1cccnc1	TSHR ag inconclusive, Caspase-7 inhib inconclusive, HEK293 cAMP cs inconclusive (no result: Caspase-1 inhib)
N#Cc1cc2c(nc1SCc1cccnc1)CCCCC2	TSHR ag inconclusive, HEK293 cAMP cs 10µM
O=C(O)/C=C\C(=O)Nc1ncn[nH]1	none (no result: PK Bst, GBA mod)
O=C(CSc1nnnn1-c1cccc2ccccc12)N1CCOCC1	PK Bst 8
O=C(O)CCC(=O)Nc1nc(-c2ccccc2)cs1	none
COc1ccc(CCn2c(C)cc(C(=O)CSc3nnc(N)s3)c2C)cc1	TSHR ag inconclusive, HEK293 cAMP cs 25µM
CC[C@]12CCCN3CCc4c(n(c5ccccc45)C(=O)C1)[C@H]32	none (no result: PK Bst, GBA mod, TSHR ag, HEK293 cAMP cs)
COc1cc(-c2nn3c(-c4cccnc4)nnc3s2)cc(OC)c1OC	none (no result: GBA mod, TSHR ag, Caspase-1 inhib, Caspase-7 inhib, HEK293 cAMP cs)
O=C(CCCn1c(=S)[nH]c2cc3c(cc2c1=O)OCO3)N1CCN(c2ccccc2F)CC1	none (no result: GBA mod)
CN(C)c1ncnc2ccc(-c3cccnc3)cc12	none (no result: PK Bst, GBA mod)
Cc1ccc(-n2c(SCC(=O)Nc3ccc4c(c3)OCCO4)nnc2-c2ccco2)cc1	TSHR ag 25µM
C=CC(=O)OCC(CO)(COC(=O)C=C)COC(=O)C=C	none (no result: PK Bst, GBA mod)
COc1ccc(NS(=O)(=O)c2cccc(-c3nnc4n3CCCCC4)c2)cc1	TSHR ag inconclusive, HEK293 cAMP cs inconclusive
O=C(O)C(NS(=O)(=O)c1cccc2cccnc12)c1ccccc1 (stereo unspecified)	none (no result: PK Bst, GBA mod)
N#CCSc1nc2ccc(N3CCCCC3)cc2c(=O)n1Cc1ccccc1	GBA mod 15, Caspase-1 inhib inconclusive
CN(C)C(=O)c1ccc(-c2nc(NCc3ccccc3)c3ccccc3n2)cc1	TSHR ag inconclusive, HEK293 cAMP cs inconclusive (no result: PK Bst, GBA mod)
CN=C1N[C@H](c2ccccc2)N(c2ccccc2)S1	none (no result: PK Bst, GBA mod)
CCN(CCCNC(=O)CCc1nc(-c2ccc(OC)cc2)no1)c1cccc(C)c1	TSHR ag 13µM (no result: GBA mod)
c1ccc2c[n+](Cc3ccnc4ccccc34)ccc2c1	none (no result: PK Bst, GBA mod)
O=C(c1ccncc1)N1CCN(C(=O)c2ccco2)CC1	none (no result: TSHR ag)
CCCCC1CN2C(CCC(C)C2c2ccc(Br)cc2)C(=O)O1 (stereo unspecified)	TSHR ag inconclusive (no result: PK Bst, GBA mod)
O=C(NCCN1CCCCC1)c1ccc(-n2c(=O)c(=O)[nH]c3ccccc32)cc1	none (no result: PK Bst, GBA mod)
CN(C)CCNC(=O)c1ccc(-n2c(=O)c(=O)[nH]c3ccccc32)cc1	none (no result: PK Bst, GBA mod)
O=c1cnc2cnc(Nc3ccccc3)nc2n1Cc1cccs1	TSHR ag inconclusive, Caspase-1 inhib inconclusive, HEK293 cAMP cs 13µM (no result: PK Bst, GBA mod)
CN(C)C(=O)c1ccc(-c2nc(Nc3ccccc3)c3ccccc3n2)cc1	TSHR ag 20µM (no result: PK Bst, GBA mod)
CCOC(=O)CCN(Cc1cccs1)S(=O)(=O)c1ccc(F)cc1	TSHR ag inconclusive, HEK293 cAMP cs 13µM
COc1ccc(-c2cc(C(=O)N3CCCc4ccccc43)no2)cc1	TSHR ag inconclusive, HEK293 cAMP cs 20µM

Screening data from PubChem BioAssay.
